Measurements taken from publication PMC4336329 (PLoS ONE, 2015).
The campaign covered roughly 310,000 compounds. About 2,200 (0.71%) showed an effect of 50% or more. Effects have a minus sign here. Shown is part of a subset that was picked to be rich in strong results.

These compounds were tested against human ether-à-go-go-related gene (hERG) potassium channel (human, UniProt Q12809) (assay: primary screen, population patch clamp on CHO cells stably expressing hERG; higher = less effect of the substance).
human ether-à-go-go-related gene (hERG) potassium channel, sequence (Q12809 whole entry, looked up): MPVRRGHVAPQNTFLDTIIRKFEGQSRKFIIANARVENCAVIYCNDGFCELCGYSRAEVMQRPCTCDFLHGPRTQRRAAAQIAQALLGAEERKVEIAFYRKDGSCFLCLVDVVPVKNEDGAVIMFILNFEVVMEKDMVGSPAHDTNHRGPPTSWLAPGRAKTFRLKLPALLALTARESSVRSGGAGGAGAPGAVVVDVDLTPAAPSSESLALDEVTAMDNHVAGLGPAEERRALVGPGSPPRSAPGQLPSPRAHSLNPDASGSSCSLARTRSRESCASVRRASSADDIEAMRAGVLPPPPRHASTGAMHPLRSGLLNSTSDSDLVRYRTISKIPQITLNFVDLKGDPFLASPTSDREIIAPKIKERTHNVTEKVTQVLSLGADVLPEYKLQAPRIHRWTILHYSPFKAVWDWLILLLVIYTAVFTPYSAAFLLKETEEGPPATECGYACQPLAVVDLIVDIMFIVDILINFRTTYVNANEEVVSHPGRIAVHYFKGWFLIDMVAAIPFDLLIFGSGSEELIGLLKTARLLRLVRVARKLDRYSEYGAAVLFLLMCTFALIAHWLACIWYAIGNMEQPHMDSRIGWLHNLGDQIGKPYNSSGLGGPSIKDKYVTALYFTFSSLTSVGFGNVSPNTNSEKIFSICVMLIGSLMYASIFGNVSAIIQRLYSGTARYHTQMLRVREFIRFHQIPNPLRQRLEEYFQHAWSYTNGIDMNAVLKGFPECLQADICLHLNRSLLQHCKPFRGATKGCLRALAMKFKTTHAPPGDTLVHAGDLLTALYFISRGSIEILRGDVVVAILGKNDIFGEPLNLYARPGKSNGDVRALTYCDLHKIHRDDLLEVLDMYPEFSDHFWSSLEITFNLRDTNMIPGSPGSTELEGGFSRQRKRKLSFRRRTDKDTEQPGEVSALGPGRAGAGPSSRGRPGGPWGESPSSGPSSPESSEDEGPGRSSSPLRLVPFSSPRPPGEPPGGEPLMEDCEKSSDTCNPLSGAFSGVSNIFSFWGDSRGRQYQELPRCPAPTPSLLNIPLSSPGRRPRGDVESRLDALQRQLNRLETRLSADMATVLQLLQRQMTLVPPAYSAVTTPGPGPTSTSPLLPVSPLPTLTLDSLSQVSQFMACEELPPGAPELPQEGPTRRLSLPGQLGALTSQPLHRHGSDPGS

Structure (SMILES) | hERG current change (%, negative = inhibition) at 1uM [%]
CCCCCCNC(=O)c1cc(-c2ccco2)nc2ccccc12 | 7.12
Cc1nc2sccn2c(=O)c1CCN1CCC(=C(c2ccc(F)cc2)c2ccc(F)cc2)CC1 | -65
COCC(C)n1c(C)cc(C(=O)CSc2nnnn2C2CCCC2)c1C (stereo not drawn) | 5.12
O=[N+]([O-])c1ccccc1/C=C\C=N\N1CCN(c2ccccc2)CC1 | -7.95
O=C(c1noc2c1CCCC2)N1CCN(c2ccc(F)cc2)CC1 | 20
COc1ccc2[nH]cc(C(=O)CN(C)CCc3ccc(OC)c(OC)c3)c2c1 | -60.6
COc1ccccc1/C=C/CN1CCC(Oc2cc(C(=O)NC3CC3)ccc2OC)CC1 | -78.3
OCC1(Cc2ccc(Cl)cc2)CCN(CCCc2ccccc2)CC1 | -83.6
CC(=O)NCCc1nc(-c2ccc(Cl)cc2)no1 | 10.3
O=C(NCCc1ccccn1)C1CC(=O)N(Cc2ccccc2Cl)C1 (stereo not drawn) | 4.09
Cc1cccc(NC(=O)CN2CCOCC2)c1C | 12.2
COc1ccccc1C(=O)Nc1ccnn1C1CCN(Cc2cn(C)c3ccccc23)CC1 | -74.9
O=C(CSc1ccc(-c2ccccc2)nn1)Nc1ccc2c(c1)OCCO2 | 8.92
CCOC(=O)C1CCCN(CC(O)COC(c2ccccc2)c2ccccc2)C1 (stereo not drawn) | -78.8
O=C(CCn1nnc2ccccc2c1=O)N[C@@H](Cc1c[nH]c2ccccc12)C(=O)O | 11.6
Cc1cc(C)cc(NC(=S)NC2CC3CCCC(C2)N3CC(C)C)c1 (stereo not drawn) | 11.3
O=C1CC2(CCN(C(=O)c3ccc(F)cc3)CC2)Oc2ccccc21 | -42.2
CC1CCCCN1C(=O)Nc1cccc(C(F)(F)F)c1 (stereo not drawn) | 9.57
O=C(C1CCCN(CCCc2ccccc2)C1)N1CCCCC1 (stereo not drawn) | -5.07
Cc1ccc(C2=NN(CCC(=O)NCCCN3CCOCC3)C(=O)CC2)cc1 | -9.94
COCCCNC(=O)c1cc2c(=O)n3cc(C)ccc3nc2nc1NCC1CCCO1 (stereo not drawn) | -26.6
CC[C@H]1CN(C)CCc2c([nH]c3ccccc23)C(=O)C[C@@H]1/C(=C\OC)C(=O)OC | -53.3
Cc1c(C(=O)N2CCN(CCc3ccccc3)CC2)oc2ccccc12 | -36
Cc1c(C(=O)c2ccccc2)c(=O)n(C)c(=O)n1C | 9.65
CCOC(=O)C1CCN(c2c(N3CCCC(C(=O)OCC)C3)c(=O)c2=O)CC1 (stereo not drawn) | 8.36
CCOc1ccccc1CN1CCN(Cc2nc3c(s2)CCCC3)CC1CCO (stereo not drawn) | -26.6
CSCCC1NC(=O)N(CC(=O)Nc2cc(C)on2)C1=O (stereo not drawn) | 9.03

Structure (SMILES) | hERG current change (%, negative = inhibition) at 1uM [%]
O=C(CSc1ccccc1)Nc1ccc2c(c1)OCCO2 | 8.08
CC1CCC(NC(=O)Cn2cnc3sccc3c2=O)CC1 (stereo not drawn) | 3.74
Cc1cccc(OCC(=O)N2CCN(Cc3ccncc3)CC2)c1.O=C(O)C(=O)O | 10.2
OCC1(Cc2ccccc2)CCN(Cc2ccc(C(F)(F)F)cc2)CC1 | -6.85
COc1cccc2c1OCC/C2=N\NC(=O)COc1ccccc1C | -13.9
O=C(NCCO)/C(=C\c1ccc([N+](=O)[O-])o1)NC(=O)c1ccccc1 | 4.89
COc1ccccc1CC(=O)Nc1ccc([N+](=O)[O-])cc1OC | 8.75
CC(C)(C)C(=O)NC1CCN(S(=O)(=O)c2ccccc2F)CC1 | 7.45
O=C(O)COc1ccc(C(NC(=O)c2c(F)cccc2F)NC(=O)c2c(F)cccc2F)cc1 | 16.9
CCN(CC)CCOC(=O)c1cc2cc(COC)ccc2o1.CI | 9.98
CNC(=O)c1cc2c(=O)n3cc(C)ccc3nc2n(C(C)C)c1=N | -81.9
O=C(c1cc(-c2ccc(Cl)cc2)n[nH]1)N1CCN(C(=O)c2ccco2)CC1 | -69.3
O=C(O)c1nn(-c2cccc(C(F)(F)F)c2)ccc1=O | 15.1
COc1cccc(Nc2nnc(Cc3cccnc3)c3ccccc23)c1 | -83.2
CC(=O)c1ccc2c(c1)OCCOCCOc1ccc(C(C)=O)cc1OCCOCCO2 | -84.8
CC1CN(C(=S)Nc2cccc(Cl)c2Cl)CC(C)O1 (stereo not drawn) | 2.73
COC(=O)C1=C(c2cc3ccccc3o2)C[C@@H]2CC[C@H]1N2C(=O)N1CCCC1 | 7.5
CC1CCN(C(=O)C2CCN(CCCc3ccccc3)CC2)CC1.O=C(O)C(=O)O | -23.5
Cc1c(Cl)c([N+](=O)[O-])nn1CCCC(=O)Nc1cc(Cl)ccc1Cl | -10.9
COc1cc(S(=O)(=O)NCC2OCCc3ccccc32)ccc1-n1cnnn1 (stereo not drawn) | -7.28
CCNC(=O)NC(=O)C(C)N1C(=O)NC(c2ccccc2)(c2ccccc2)C1=O (stereo not drawn) | -2.55
O=S(=O)(c1ccccc1)N1CCC(O)(CN2CCN(c3ccccc3)CC2)CC1 | 14.8
O=C(c1ccc2c(c1)OCO2)C1CCCN(Cc2c(F)cccc2Cl)C1 (stereo not drawn) | 0.9
O=C(O)CN1C(=O)/C(=C/c2ccsc2)SC1=S | 12
CCOC(=O)C1(CCCc2ccccc2)CCN(C(=O)COC)CC1 | 10.5
CCCN1C(=O)c2ccc(C(=O)Nc3ccccc3C(=O)O)cc2C1=O | 18
CCOC(=O)c1cnc2c(OC)cccc2c1Nc1ccc2c(c1)OCCO2 | -3.26
